Assay results published in ChEMBL document CHEMBL4513216, “Probing the Open Global Health Chemical Diversity Library for Multistage-Active Starting Points for Next-Generation Antimalarials” (ACS Infect Dis, 2020).
Screen size: about 69,000 compounds; about 8,600 (12%) showed an effect of 50% or more. This excerpt belongs to a sample that is enriched for strong results.

tested on: Plasmodium berghei; test: Screen against P. berghei liver stage (PbLuc), transformed with Luciferase, at 10uM; assay type: functional, HepG2; settings: tested at 10 uM

SMILES | INHIBITION [%]
CC(=O)Nc1nc(-c2ccc(F)cc2)c[nH]1 | 63.6
CN(C)S(=O)(=O)N1CCN(Cc2ccnc(N3CCCC3)n2)CC1 | 7.52
COC(=O)CN(CC1CCOC1)C1CC1 (stereo not given) | 50.5
CC1c2ncc(COCC3CC3)n2CCN1C (stereo not given) | 21.7
O=C(Cn1cnc2sccc2c1=O)NCCc1nnc2ccccn12 | 46.4
COc1ncc(CN2C[C@@H]3C[C@@H](O)CN3C[C@@H]2Cc2ccccc2)cn1 | 33.8
CC(CNC(=O)c1cn(-c2ccccc2)nn1)Cn1cccn1 (stereo not given) | 20.2
CCOC(=O)c1n[nH]cc1-c1cncn1CCCn1nc(C)cc1C | 15.9
CC(C)c1cc(N2CCN(c3ccc(O)cc3)CC2)n2nccc2n1 | 26.8
O=C(c1ccsc1)N1CCO[C@@H]2CN(Cc3cccs3)C[C@@H]2C1 | -2.46
O=C(NCC(O)c1ccc(F)cc1F)c1cccnc1O (stereo not given) | 38.3
CCOc1cc(C)nc(N2CCN(C(=O)Cn3cc(C)cn3)CC2)n1 | -83.4
O=C(CCn1cc(Cl)cn1)N1CCC2(CC1)OCCCC2O (stereo not given) | 2.79
CN(C)CCN1CCO[C@H]2CN(Cc3cnn(C)c3)C[C@H]21 | -57.1
COc1ccc(CN2CCC(c3cc(O)nc(C)n3)C2)c(OC)c1 (stereo not given) | -12.2
CC(C)=CCCC1(C)CCC(=O)N(CCc2nc(N)cc(O)n2)C1 (stereo not given) | 21.5
CCOc1ncnc2c1CCN(S(=O)(=O)CC)CC2 | 30.5
CCn1cnc(NC(=O)N2CCC(c3ccc(F)cc3)C2)n1 (stereo not given) | 31.6
N#Cc1cccnc1NCc1ccc(S(=O)(=O)NCC2CCCO2)cc1 (stereo not given) | 55.6
CCn1nc(C)c2c1cnn2CCNS(=O)(=O)c1cccs1 | 60.7
C[C@@H]1CN(Cc2c[nH]c(CC3CCCC3)n2)CC[C@]1(C)O | 15
CN1CCC(n2nc(Cc3cccc(Cl)c3)nc2Cn2cnnn2)CC1 | 15.7

SMILES | INHIBITION [%]
CCC(CNC(=O)c1cccc(S(=O)(=O)NC)c1)N1CCCC1 (stereo not given) | 18
Cc1ccc(CN2CCOC3(CCCN(c4cccc(F)c4)C3)C2)o1 (stereo not given) | 81.2
CS(=O)(=O)c1ncc(CN2CCCC(C(N)=O)C2)n1CC1CCCCC1 (stereo not given) | 0.734
O=C(CC(F)(F)F)Nc1cc(F)ccc1OCC1CCCO1 (stereo not given) | -6.14
Cc1nn(C)c(N(C)C)c1CNCc1ccc(OCC(N)=O)cc1 | 3.45
NS(=O)(=O)CCN1CCN(c2ccccc2O)CC1 | -24.7
Cc1cnc(N2CC[C@@H]3O[C@H](COCc4ccccn4)CC[C@@H]32)nc1 | 5.44
Cn1ncc2c(=O)[nH]c(CN3CCC(Cc4ccccc4)CC3)nc21 | 52.7
CCC[C@H]1CN(S(C)(=O)=O)C[C@@H]1NC(=O)Cc1ccc(OC)cc1 | -26.9
CCCN1CCN(C(=O)c2cnc(C)nc2)[C@H]2CS(=O)(=O)C[C@H]21 | 2.15
COc1ccc(CNC2CCC(O)CC2)cc1OCCCC#N (stereo not given) | 17.8
NCC(=O)N1CCCCC1c1ccc(F)cc1 (stereo not given) | 74
CCN1Cc2cc(OC)ccc2N(CC(C)(C)O)CCC1=O | 17.7
O=C(CN1CC(c2nc(C3CC3)no2)C1)NCc1ccc(F)cc1 | -50.7
CC1CCCN(C(=O)NCCCn2cncn2)C1 (stereo not given) | 9.45
Fc1ccc(CN2CCC(c3noc(-c4cnccn4)n3)CC2)cc1F | 18.3
COCCC(=O)N1CCCC(c2nc(O)cc(-c3ccncc3)n2)C1 (stereo not given) | 28
Cc1ccc(C(=O)N2CCC3(CCN3Cc3ccc(F)cc3)C2)cn1 (stereo not given) | 62.9
Cc1c(NC(C)C(C)C)cccc1C(=O)NCc1nccn1C (stereo not given) | 57.4
CNS(=O)(=O)c1cccc(C(C)NCc2nccn2C(C)C)c1 (stereo not given) | 23.5
Cc1c(CN2C[C@H](O)[C@@H](N3CCOCC3)C2)[nH]c2ccc(F)cc12 | 63.1
Cc1ccc(C(=O)NS(=O)(=O)c2c(Cl)cccc2Cl)c(=O)[nH]1 | 19.4

SMILES | INHIBITION [%]
CC(=O)N1CCCC(c2ccc(Nc3nc(C)cc(C)n3)cn2)C1 (stereo not given) | 33.5
Cc1cc(C(=O)NCc2ccc(F)cc2)c2c(C3CCCN3)noc2n1 (stereo not given) | 31.7
O=C(c1cccnc1)N1CCSCC1 | 35.7
Cc1ccc(CNC(=O)c2cc(Cn3ccnc3C(C)C)[nH]n2)o1 | 63
c1cncc(C2COC3(CCN(Cc4ccsc4)CC3)C2)c1 (stereo not given) | 46.1
COCC(=O)N1CCC2(CC1)COCCN2CCN(C)C | 0.547
CCc1ccc(C2COCCN2C(=O)Nc2ccc(C(N)=O)c(Cl)c2)o1 (stereo not given) | 78.3
Cc1nocc1C(=O)N1CCc2c(CN(C)C)nn(C)c2C1 | -1.12
c1ccc2oc(CCCN3CCCC3c3noc(C4CC4)n3)nc2c1 (stereo not given) | 9.54
O=C(NCc1ccco1)[C@H]1CC[C@@H]2[C@@H](CCN2Cc2cccnc2)O1 | -66
CCn1cc(CNC2CCN(c3cccc(C)c3C)CC2)cn1 | -12.1
CCNc1nc2cn(-c3ccc(C)c(C)c3)c(=O)c-2c[nH]1 | -31.1
Cc1ccc(C(=O)NC(CN2CCCC2=O)c2ccccc2)cn1 (stereo not given) | 15.3
CCCNc1ncc(-c2cc(C3CC3)nc(N)c2C#N)cn1 | 34.4
COCCC(=O)N1CCOCC(Cc2ccc3c(ccn3C)c2)C1 (stereo not given) | 17.475
CCc1nc(C2CCCN2Cc2nnc(C3CCC3)o2)no1 (stereo not given) | 41.65
CC(C)n1ncc2cc(NC(=O)N3CCSCC3)cnc21 | 11.2
CCN(C)S(=O)(=O)N1CCCC(CO)(CC=C(C)C)C1 (stereo not given) | -3.96
O=C(c1ccc2c(c1)OCCCO2)N1CCCC(n2cccn2)C1 (stereo not given) | 7.12
COC(=O)c1cccc(C(=O)N2CCN(C(=O)N(C)C)CC2(C)C)c1 | 68.6
Cn1nnc2c1C(COCc1cccnc1)CN(Cc1ccoc1)C2 (stereo not given) | 29.4
